TRHR ag = qHTS for Small Molecule Agonists and Allosteric Enhancers of Human TRH Receptor: Primary Screen for Agonists | activation, % at 2 µM | TRHR cells, calcium flux fluo-8, FDSS agonist mode | Thyrotropin-releasing hormone receptor (Homo sapiens), P34981 | actives 0.18% (n = 360,000); also: 0% is about no effect
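Fluo-8-loaded TRHR cells; 10 s baseline, compound added, kinetic Ca2+ fluorescence read 1/s, agonist mode.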
D1 potentiator = Potentiators of Human D1 Dopamine Receptor: qHTS; potentiation, % at 10 µM; D(1A) dopamine receptor (Homo sapiens), P21728; actives 0.036% (n = 360,000); HEK293 TREx D1 cells, calcium flux, dopamine EC20 potentiation; in the data active = potentiation above about 30%; also: 0% is about no effect
Target sequence (P21728 whole entry, looked up): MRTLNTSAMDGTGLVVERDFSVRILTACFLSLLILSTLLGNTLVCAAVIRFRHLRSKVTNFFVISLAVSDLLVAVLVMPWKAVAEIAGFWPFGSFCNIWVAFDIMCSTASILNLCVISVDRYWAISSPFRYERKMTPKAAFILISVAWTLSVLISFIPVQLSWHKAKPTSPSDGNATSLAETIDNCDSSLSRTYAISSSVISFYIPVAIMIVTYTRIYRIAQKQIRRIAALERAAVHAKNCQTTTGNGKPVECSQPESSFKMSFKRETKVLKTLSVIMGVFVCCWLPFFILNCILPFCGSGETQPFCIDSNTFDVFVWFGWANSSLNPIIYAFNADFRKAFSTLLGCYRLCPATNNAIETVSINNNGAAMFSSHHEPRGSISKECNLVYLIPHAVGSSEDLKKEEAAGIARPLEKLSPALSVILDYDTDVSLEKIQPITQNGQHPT
D1 antagonist = Antagonist of Human D 1 Dopamine Receptor: qHTS. D(1A) dopamine receptor (Homo sapiens), P21728. HEK293 TREx D1 cells, calcium flux, dopamine EC80; hits give low values. activity change, negative = inhibition, % at 10 µM. actives 3.2% (n = 360,000); in the data active = activity change below about -30%; also: % is scaled to controls: 0 for no effect and ±100 for the full control effect
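Inducible Hek293 Trex D1 cells (tetracycline, overnight, 30 C). Calcium dye 30–90 min RT. Antagonist mode: EC80 dopamine added after 180 s compound read.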
TRHR enhancer = qHTS for Small Molecule Agonists and Allosteric Enhancers of Human TRH Receptor: Primary Screen for Enhancers | Thyrotropin-releasing hormone receptor (Homo sapiens), P34981 | TRHR cells, fluo-8 calcium fluorescence, EC20 TRH enhancement | enhancement, % at 2 µM | actives 0.66% (n = 360,000) | AID 493056, 2011; in the data active = enhancement above about 30%; also: 0% is about no effect
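Enhancer read-out: after compound pinning and an initial kinetic agonist-mode read, an EC20 of TRH (10 nM final) was injected and fluo-8 calcium signal (Ex 480/Em 530) followed at 1 s/cycle for 100 cycles in TRHR-expressing cells.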
D1 agonist = Allosteric Agonists of the Human D1 Dopamine Receptor: qHTS. actives 1% (n = 360,000). HEK293 T-REx D1 cells, calcium flux, agonist mode. D(1A) dopamine receptor (Homo sapiens), P21728. AID 504660, 2011. activation, % at 2 µM; also: 0% is about no effect
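Inducible HEK293 T-REx D1 cells, force-coupled to calcium signalling, were plated at 4000 cells/well with tetracycline and held overnight at 30 C. After no-wash calcium dye loading, compound-evoked calcium rise over 180 s flagged agonists.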
Starred values were filed as active, the others as inactive; . = not tested or not shown. Shown are actives, neighbours in structure and some others; about 4.6% of the full set was active somewhere. Rule as the data show it, unless noted: active = activation above about 30%; inactive = the rest.

SMILES	TRHR ag	D1 potentiator	D1 antagonist	TRHR enhancer	D1 agonist
CC(=O)NC(=S)Nc1ccc(S(=O)(=O)N(C)Cc2ccccc2)cc1	-0.9	-8.2	-31.3*	12.6	18.8
Cc1nn(C)c(C)c1S(=O)(=O)N1CCCC(C(=O)N2CCN(c3ccc(Cl)cc3)CC2)C1 (stereo unspecified)	-0.2	1.9	-6.9	7.8	-0.2
COc1ccc(CNC(=O)CCc2c(C)c3cc4c(C)c(C)oc4cc3oc2=O)cc1	-2.2	-1.2	-35.9*	-1.3	-0.2
CC(C)CCNC(=O)C1CCN(c2nc3ccc(Cl)cc3[nH]2)CC1	-0.5	-1.1	8.2	3.1	0.4
CC1=Nc2ccccc2/C1=C/c1nc(-c2ccc(C)s2)oc1O	17.0	-3.7	-17.9	-8.0	72.6*
O=C(c1ccc(CS(=O)Cc2ccccc2Cl)o1)N1CCN(c2cccc(Cl)c2)CC1 (stereo unspecified)	-0.6	-17.1	-45.0*	2.3	28.1
CCOC(=O)C1CCN(C(=O)Cn2nc(C)n3nc(-c4ccc(OC)cc4)cc3c2=O)CC1	-0.4	-1.8	-4.2	7.5	4.3
O=C(c1ccc2c(c1)OCO2)C1CCCN(C2CCN(CCc3ccccc3)CC2)C1 (stereo unspecified)	2.6	-5.2	-32.2*	-4.7	16.0
CCC(=O)N1c2ccccc2CC1C(=O)NCCCN1CCN(c2ccccc2)CC1 (stereo unspecified)	-0.1	-1.0	-5.8	0.1	-1.4
COc1ccc(Cn2ccnc2SCC(=O)Nc2cc(C(F)(F)F)ccc2Cl)cc1	1.2	-3.0	-16.1	0.7	9.0
CC1CCN(S(=O)(=O)c2cccc(C(=O)N(C)C3(C)CCS(=O)(=O)C3)c2)CC1 (stereo unspecified)	-0.9	3.9	-8.4	1.8	1.2
CN(C)S(=O)(=O)c1ccc(NC(=O)CN2C(=O)NC3(CCCC3)C2=O)cc1	0.7	-5.6	-9.6	36.1*	5.0
CC(C)(C)C(=O)c1sc2nc(-c3cccs3)cc(C(F)(F)F)c2c1N	-0.2	-0.7	-4.5	9.4	-0.4
CC(=O)Nc1ccc(S(=O)(=O)NCC2CCC(C(=O)NCCN(CC(C)C)CC(C)C)CC2)cc1 (stereo unspecified)	0.7	-4.2	11.4	2.5	2.0
COc1cc(NC(=O)Cc2c(C(=O)O)n(C)c3ccccc23)cc(OC)c1OC	0.2	-9.7	-105.6*	-4.9	0.9
O=C(COC(=O)C1CCN(c2ccc(C(F)(F)F)cn2)CC1)Nc1ccc(Cl)cn1	2.5	-18.1	-58.9*	8.6	9.1
COc1cccc(-c2nc(CSCC(=O)NCCc3ccc(Cl)cc3)c(C)o2)c1	-0.4	3.5	-35.9*	28.2	48.0*
COc1ccccc1CNC(=O)c1cc(S(=O)(=O)N2CCCC(C)C2)cn1C (stereo unspecified)	-0.8	-1.3	-17.2	38.2*	2.0
CN(C)CCNC(=O)CN1C(=O)CCn2nc(-c3cn(C)c4ccccc34)cc21	0.3	-2.7	-5.1	-2.6	0.5
COc1ccc(/C=N/NC(=O)c2nnn(-c3nonc3N)c2-c2cccs2)cc1OC	0.6	0.1	-12.4	-1.0	5.2
CC1=NN(C(N)=S)C(=O)C1N=Nc1c(Cl)cc([N+](=O)[O-])cc1Cl (stereo unspecified)	0.3	-10.5	-21.3	-8.3	3.8
COC(=O)c1c(N(S(C)(=O)=O)S(C)(=O)=O)sc2c1CCN(c1ncc(C(F)(F)F)cc1Cl)C2	-0.5	-2.6	-2.0	1.3	5.7
Cc1ccccc1NC(=O)c1cccc(N2C(=O)C3CCCCC3C2=O)c1 (stereo unspecified)	-1.6	1.4	-30.2*	3.3	11.1
O=C(CCC1N=C2c3ccccc3N=C(SCc3ccccc3Cl)N2C1=O)NCc1cccs1 (stereo unspecified)	-0.2	1.8	-0.5	0.3	2.0
CCCCn1cc(S(=O)(=O)c2ccc(C)cc2)c(=O)c2cc(F)c(N3CCCCC3)cc21	-0.8	1.4	11.6	17.9	71.4*
SMILES	TRHR ag	D1 potentiator	D1 antagonist	TRHR enhancer	D1 agonist
O=C(NCNC(=O)c1ccccc1)c1ccccc1	-0.4	-5.0	-19.0	0.5	0.7
CC(C)(C)NC(=S)Nc1cccc(C(F)(F)F)c1	-1.1	-9.3	-0.5	7.6	30.9*
O=C(NC1CCN(Cc2ccc(Cl)cc2)CC1)c1cn(-c2ccccc2)nc1-c1cccnc1	1.1	.	-49.5*	7.0	1.6
CC(=O)Nc1ccc(S(=O)(=O)N2CCN=C2SCc2ccc(F)cc2)cc1	-0.9	-19.8	-26.2	-2.3	36.5*
COc1ccc(CCNC(=O)c2c(O)nc3c(C)cccn3c2=O)cc1OC	-0.2	-1.6	14.7	-9.6	1.4
O=C(NCc1ccc2c(c1)OCO2)C(=O)NCC1OCCN1S(=O)(=O)c1ccc(Br)cc1 (stereo unspecified)	0.0	-5.2	-7.2	-0.3	7.7
O=C(CN1C(=O)C2C3CCC(C3)C2C1=O)OCC(=O)c1cccc([N+](=O)[O-])c1 (stereo unspecified)	0.2	-6.3	-33.4*	-0.9	13.9
Cc1ccc(CSc2c(C)cnc3c2c(=O)n(C)c(=O)n3C)cc1	-0.3	-0.9	.	1.3	1.4
Cc1cccc(NC(=O)C2CCCN(S(=O)(=O)c3ccc4c(c3)oc(=O)n4C)C2)c1C (stereo unspecified)	-0.9	-1.9	-23.9	-2.2	-1.6
O=[N+]([O-])c1ccc2nc(-c3ccccc3[N+](=O)[O-])[nH]c2c1	-1.1	-9.1	-39.4*	-2.4	10.1
COc1ccc(-c2nc(SCC(=O)Nc3ccc4c(c3)OCO4)c(-c3ccc(F)cc3)[nH]2)cc1OC	-1.2	-3.2	-35.5*	-0.8	3.5
CCOc1ccc(CCNC(=O)c2cn(-c3ccc(OC)cc3)c(=O)c3ccccc23)cc1OCC	-0.3	-2.9	2.0	-1.5	6.0
CC1(C)CC(=O)c2cc(-c3nc(-c4ccc(Cl)cc4)cs3)c(=O)n(-c3ccc(Cl)cc3)c2C1	1.5	0.5	-0.4	-9.5	1.4
CCOCCCNC(=O)c1cc(Sc2ccc(C)cc2)nc2ccccc12	0.5	-5.4	1.5	-17.1	4.8
Cc1nn(-c2ccccc2)c(-n2cccc2)c1C(=O)NCc1ccccc1Cl	1.9	-4.1	-8.2	-6.5	23.5
CN(C)CC(CCC(CN(C)C)C(O)(c1ccccc1)c1ccccc1)C(O)(c1ccccc1)c1ccccc1 (stereo unspecified)	4.5	-6.9	-41.4*	-14.8	27.3
CCn1c(C)nc2cc(C(=O)OC(C(F)(F)C(F)F)C(F)(F)C(F)F)ccc21	-1.1	-3.0	-37.4*	7.6	16.7
Cc1ccc(/C=N/NC(=O)c2nnn(-c3nonc3N)c2-c2cccs2)cc1	1.0	18.8	96.2	20.3	163.3*
COc1ccc(CNS(=O)(=O)c2cc(C(=O)Nc3cc(Cl)cc(Cl)c3)ccc2F)cc1	0.1	0.2	3.9	3.6	5.2
CC(C)CN(C(=O)c1cccc([N+](=O)[O-])c1)c1c(N)n(CC(C)C)c(=O)[nH]c1=O	-2.0	-11.8	-2.9	32.8*	4.3
O=C1NC(=Nc2ccc(O)cc2)S/C1=C/c1ccco1	0.6	-8.7	-36.6*	-3.2	-0.4
O=c1c2c3c(sc2n(Cc2cc(=O)n4ccccc4n2)c(=O)n1-c1ccccc1)CCC3	0.1	1.1	-3.9	5.9	-1.5
Cc1ccc(S(=O)(=O)/N=C2/NC(=O)/C(=C\c3cc(Br)cc(Br)c3O)S2)cc1	118.0*	10.9	-51.7*	6.4	276.4*
COc1ccc(C2C(C#N)=C(N)Oc3cc(C)[nH]c(=O)c32)c(OC)c1OC (stereo unspecified)	0.3	-1.9	-5.6	-1.2	0.1

Assay outcomes from PubChem BioAssay.
